This is an account of results in PubChem BioAssay (Tox21).

Values joined by “and” are separate entries in the source; they are usually repeats but may differ in a detail not shown here. Identical values can stand only once. Records with an inconclusive call do not appear. Where a call stands in place of a potency, no number is given. The source holds several records for some structures; these can differ, active in one and inactive in another. Active and inactive are the calls of the source. The call rests on the fitted dose curve; in most records, active means well fitted curve in the direction sought with a large enough effect in the repeat runs; inconclusive means weak or mixed curves; inactive means no such curve, though single readings can be large; an effect the other way counts as inactive or inconclusive.
Potency means the concentration at half of the fitted maximal effect.

Chain of Aryl hydrocarbon receptor (Homo sapiens) (P35869 whole entry, looked up): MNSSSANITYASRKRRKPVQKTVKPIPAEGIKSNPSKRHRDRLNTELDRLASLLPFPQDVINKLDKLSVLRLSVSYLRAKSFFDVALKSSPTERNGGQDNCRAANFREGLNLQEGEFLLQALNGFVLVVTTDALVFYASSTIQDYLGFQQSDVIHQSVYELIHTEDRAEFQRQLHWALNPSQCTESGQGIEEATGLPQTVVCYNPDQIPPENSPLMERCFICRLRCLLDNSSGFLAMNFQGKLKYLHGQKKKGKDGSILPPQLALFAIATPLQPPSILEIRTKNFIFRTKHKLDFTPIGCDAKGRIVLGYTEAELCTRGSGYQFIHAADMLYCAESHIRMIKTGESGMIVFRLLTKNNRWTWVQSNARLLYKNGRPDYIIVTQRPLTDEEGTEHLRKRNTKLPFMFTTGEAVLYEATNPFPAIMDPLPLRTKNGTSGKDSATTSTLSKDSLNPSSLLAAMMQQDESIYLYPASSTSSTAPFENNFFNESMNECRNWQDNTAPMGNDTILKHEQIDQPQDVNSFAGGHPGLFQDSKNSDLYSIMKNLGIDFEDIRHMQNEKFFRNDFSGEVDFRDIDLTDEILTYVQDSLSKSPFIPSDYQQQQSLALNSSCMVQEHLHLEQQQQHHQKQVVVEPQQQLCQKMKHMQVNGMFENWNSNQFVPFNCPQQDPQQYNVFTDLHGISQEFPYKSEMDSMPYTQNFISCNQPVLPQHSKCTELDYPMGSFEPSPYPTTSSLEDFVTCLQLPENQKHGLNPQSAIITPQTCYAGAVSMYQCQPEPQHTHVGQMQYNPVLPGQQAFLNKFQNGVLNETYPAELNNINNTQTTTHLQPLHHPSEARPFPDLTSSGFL

The target of the first assay is Aryl hydrocarbon receptor (Homo sapiens) (UniProt P35869). The experiment in a line: qHTS assay to identify small molecule that activate the aryl hydrocarbon receptor (AhR) signaling pathway (AID 743085). Further: nearly all actives have a fitted effect of over 15% in size.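 On activation: HG2L7.5c1 human HepG2 liver cells with stably integrated DRE-driven firefly reporter.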 Particulars: HepG2 AhR-luc (HG2L7.5c1), luciferase, 24 h; series mostly up to 70.3 µM; activation: at the top concentration. An outline of the steps:
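HepG2 cells (HG2L7.5c1) stably carrying a firefly luciferase reporter driven by 20 dioxin responsive elements were exposed to compound for 24 h at 37C after a 5 h settling period; luminescence rise (ONE-Glo) indicated activation.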
A general note: Quantitative high-throughput screening tests each substance at several concentrations.
As to `CCCCNC(=O)NS(=O)(=O)c1ccc(N)cc1`, the Potency result is “inactive”.

As for `CCCCCCCCCCCCCCCCCC(=O)OCC(O)CO` (stereo not given), the Potency entry was “inactive”.

For `COCC(C)N` (stereo not given), the Potency entry is “inactive”.

On to `CCCCCCCCCCCCCC(=O)OC(C)C`, for which the Potency entry is “inactive”.

For `N[C@@H](Cc1c[nH]c2ccccc12)C(=O)O`, the Potency is 30.7 µM (active).

`CCCCC/C(C=O)=C\c1ccccc1`: the Potency result was “inactive”.

For the molecule `C=CCOC(=O)CC(C)C`, the Potency result was “inactive”.

Take `CC(=O)c1ccc(S(=O)(=O)NC(=O)NC2CCCCC2)cc1`: the Potency entry was “inactive”.

For `COC(=O)c1ccc(O)cc1`, the Potency result was “inactive”.

Consider `Oc1cccc(O)c1`, for which the Potency result was “inactive”.

`COc1ccccc1O`: the Potency result was “inactive”.

On to `CC(C)CC(C)CC(O)CC(C)C` (stereo not given), for which the Potency result was “inactive”.

For the molecule `NC(=O)N1c2ccccc2C=Cc2ccccc21`, the Potency entry is “inactive”.

On to `O=C1CCCCCN1`, for which the Potency result is “inactive”.

Turning to `O=c1c(-c2ccc(O)cc2)coc2cc(O)cc(O)c12`, the Potency result was “inactive and 12.2 µM (active)”.

On to `O=C(O)Cc1cccc2ccccc12`, for which the Potency entry was “inactive”.

In the case of `COc1cc(O)c(C(=O)c2ccccc2)cc1S(=O)(=O)O`, the Potency entry is “inactive”.

On to `CCCCOCCOCCOC(C)=O`, for which the Potency entry is “inactive”.

`Cn1cnc2c1c(=O)[nH]c(=O)n2C`: the Potency entry was “inactive”.

`COCCOCCOC`: the Potency result is “inactive”.

Turning to `CCOC(=O)C(C)(C)Oc1ccc(Cl)cc1`, the Potency result is “inactive”.

On to `CC(O)COc1ccccc1` (stereo not given), for which the Potency result was “inactive”.

Regarding `Cc1cccc(C)c1O`, the “activation” value is -0.0682% (inactive).

As to `COC(=O)c1ccc(C=O)cc1`, the Potency result is “inactive”.

On to `Cc1ccc(O)c(-n2nc3ccccc3n2)c1`, for which the Potency is 21.1 µM (active) and 60.6 µM (active) and 17.2 µM (active).

For the molecule `Cc1cccc2ccccc12`, the “activation” value is 3.86% (inactive).

`CC(=O)CCC(C)C`: the Potency entry was “inactive”.

In the case of `O=[N+]([O-])c1ccc(O)cc1`, the Potency result was “inactive”.

As to `CCCCCCCCOc1ccc(C(=O)c2ccccc2)c(O)c1`, the Potency result was “inactive”.

`Cc1c(N(C)CS(=O)(=O)O)c(=O)n(-c2ccccc2)n1C`: the Potency result is “inactive”.

Test system in another assay: not listed separately
The experiment in a line: qHTS assay to identify small molecule that activate the aryl hydrocarbon receptor (AhR) signaling pathway - cell viability counter screen (AID 743086). Further: nearly all actives have a fitted effect of over 45% in size. Particulars: HepG2-AhR-luc viability, CellTiter-Fluor, 24 h; series mostly up to 70.3 µM; viability change, negative = cytotoxic: at the top concentration. The method in brief: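 Cytotoxicity counter screen: CellTiter-Fluor signal (30 min, 37 C) in 4000 HepG2 cells/well carrying the DRE-luciferase reporter, following 24 h compound exposure at 37 C.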
Take `CCCCNC(=O)NS(=O)(=O)c1ccc(N)cc1`: the Potency entry was “inactive”.

Regarding `CCCCCCCCCCCCCCCCCC(=O)OCC(O)CO` (stereo not given), the Potency entry was “inactive”.

As to `COCC(C)N` (stereo not given), the Potency entry is “inactive”.

For the molecule `CCCCCCCCCCCCCC(=O)OC(C)C`, the Potency result is “inactive”.

`N[C@@H](Cc1c[nH]c2ccccc12)C(=O)O`: the Potency result is “inactive”.

With `CCCCC/C(C=O)=C\c1ccccc1`, the Potency entry is “inactive”.

With `C=CCOC(=O)CC(C)C`, the Potency result is “inactive”.

With `CC(=O)c1ccc(S(=O)(=O)NC(=O)NC2CCCCC2)cc1`, the Potency entry is “inactive”.

In the case of `COC(=O)c1ccc(O)cc1`, the Potency entry is “inactive”.

Regarding `Oc1cccc(O)c1`, the Potency entry was “inactive”.

For `COc1ccccc1O`, the Potency entry was “inactive”.

Regarding `CC(C)CC(C)CC(O)CC(C)C` (stereo not given), the Potency result was “inactive”.

For `NC(=O)N1c2ccccc2C=Cc2ccccc21`, the Potency result was “inactive”.

Consider `O=C1CCCCCN1`, for which the Potency result is “inactive”.

Turning to `O=c1c(-c2ccc(O)cc2)coc2cc(O)cc(O)c12`, the Potency entry was “inactive”.

As for `O=C(O)Cc1cccc2ccccc12`, the Potency entry was “inactive”.

For `COc1cc(O)c(C(=O)c2ccccc2)cc1S(=O)(=O)O`, the Potency result is “inactive”.

Consider `CCCCOCCOCCOC(C)=O`, for which the Potency entry is “inactive”.

Regarding `Cn1cnc2c1c(=O)[nH]c(=O)n2C`, the Potency entry is “inactive”.

Take `COCCOCCOC`: the Potency result was “inactive”.

Consider `CCOC(=O)C(C)(C)Oc1ccc(Cl)cc1`, for which the Potency entry is “inactive”.

Regarding `CC(O)COc1ccccc1` (stereo not given), the Potency entry is “inactive”.

Regarding `Cc1cccc(C)c1O`, the Potency result is “inactive”.

In the case of `COC(=O)c1ccc(C=O)cc1`, the Potency result was “inactive”.

As to `Cc1ccc(O)c(-n2nc3ccccc3n2)c1`, the Potency result is “inactive”.

Turning to `Cc1cccc2ccccc12`, the Potency entry is “inactive”.

With `CC(=O)CCC(C)C`, the Potency result is “inactive”.

On to `O=[N+]([O-])c1ccc(O)cc1`, for which the Potency is 54.5 µM (active) and inactive.

Turning to `CCCCCCCCOc1ccc(C(=O)c2ccccc2)c(O)c1`, the Potency result is “inactive”.

In the case of `Cc1c(N(C)CS(=O)(=O)O)c(=O)n(-c2ccccc2)n1C`, the Potency entry was “inactive”.
